According to PubChem BioAssay (NCATS):
Inconclusive results are not listed. Activity calls are given as the source filed them. The call rests on the fitted dose curve; in most records, active means well fitted activation curve with a large enough effect; inconclusive means small, poorly fitted or top-dose-only effect; inactive means no such curve, though single readings can be large or run the other way.

Target: D(1A) dopamine receptor (Homo sapiens) (UniProt P21728)
Experiment: HTS Assay for Allosteric Agonists of the Human D1 Dopamine Receptor: Primary Screen for Potentiators (AID 488982); further: 0% is about no effect
Conditions: HEK293 T-REx D1 inducible cells, calcium flux, kinetic fluorescence; series mostly up to 8.37 µM; activity, positive = potentiation: at the top concentration
Text: Dopamine receptors (DARs) are involved in the etiology and/or therapy of a number of neuropsychiatric and endocrine disorders. For instance, all receptor-based antiparkinsonian drugs work via stimulating the […] DAR subtype whereas all FDA-approved antipsychotic agents are antagonists of this receptor. […] There are three different types of allosteric modulators that we are seeking, two of which will stimulate or augment receptor signaling, allosteric agonists and potentiators, while the third, allosteric antagonists, will attenuate receptor signaling. The present primary screening assay measures compound agonism by tracking calcium flux in a […], inducible Hek293 Trex D1 cell line.
Freshly passaged cells are plated in 1536 well black, clear bottom plates at a density of 4000 cells/well in 3 ul of complete media containing 1x tetracycline inducer. After an overnight incubation at 30 C in 5% CO2, cells are loaded with 2 ul of the no wash Calcium Assay Kit (ABD Bioquest) and incubated at room temperature for 30 to 90 minutes. A 10 cycle (1 second/cycle) baseline measurement is taken and then the FDSS online 1536 pintool delivers 23 nl of compound library (as well as dopamine controls) to the plate. The plate is measured for kinetically at 1 cycle/sec for 180 seconds and is considered to be the agonist portion of the assay (eg, compounds which activate a positive calcium response during this portion are flagged as potential agonists). Following the 180 second read, 1 ul of an EC20 of dopamine is delivered by an onboard pipette head. Measurements are taken kinetically for an additional 180 seconds.

Sequence of D(1A) dopamine receptor (Homo sapiens) (P21728 whole entry, looked up): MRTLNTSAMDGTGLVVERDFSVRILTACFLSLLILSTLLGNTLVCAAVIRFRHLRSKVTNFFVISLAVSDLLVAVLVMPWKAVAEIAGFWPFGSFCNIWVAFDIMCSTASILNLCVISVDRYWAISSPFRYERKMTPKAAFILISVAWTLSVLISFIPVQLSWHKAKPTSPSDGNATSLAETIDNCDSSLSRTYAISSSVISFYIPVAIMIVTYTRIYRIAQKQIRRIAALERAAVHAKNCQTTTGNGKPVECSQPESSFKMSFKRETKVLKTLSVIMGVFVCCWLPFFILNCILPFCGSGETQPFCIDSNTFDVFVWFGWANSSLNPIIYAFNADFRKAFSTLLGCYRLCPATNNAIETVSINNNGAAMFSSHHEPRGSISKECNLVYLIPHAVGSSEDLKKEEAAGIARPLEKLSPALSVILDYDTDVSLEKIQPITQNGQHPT

SMILES | activity, positive = potentiation | outcome
C=C(C)[C@H]1CN[C@H](C(=O)O)[C@H]1CC(=O)O | 23.9% (inactive) | –
O=C(O)CCCc1ccc(N(CCCl)CCCl)cc1 | -8.11% (inactive) | –
CC(C)N(CCC(C(N)=O)(c1ccccc1)c1ccccn1)C(C)C (centres undefined) | – | inactive
O=C(CCCN1CCC2(CC1)C(=O)NCN2c1ccccc1)c1ccc(F)cc1 | 24.4% (inactive) | –
CC(C)(C)NCC(O)c1ccccc1Cl (centres undefined) | 7.24% (inactive) | –
CCC1(c2ccc(N)cc2)CCC(=O)NC1=O (centres undefined) | 12.5% (inactive) | –
COc1ccc2c(c1OC)C(=O)O[C@H]2[C@@H]1c2cc3c(cc2CCN1C)OCO3 | 14.2% (inactive) | –
NCCc1ccc(O)cc1 | 4.03% (inactive) | –
CCCCC/C=C\C/C=C\C/C=C\C/C=C\CCCC(=O)NCC(=O)O | 6.45% (inactive) | –
O=c1[nH]oc2c1CCNC2 | 36.8% (inactive) | –
CC(C)C[C@H]1C(=O)N2CCC[C@H]2[C@]2(O)O[C@](NC(=O)[C@@H]3C=C4c5cccc6[nH]c(Br)c(c56)C[C@H]4N(C)C3)(C(C)C)C(=O)N12 | -77.8% (inactive) | –
O=P1(N(CCCl)CCCl)NCCCO1 (centres undefined) | -0.761% (inactive) | –
CN1C(=O)CCS(=O)(=O)C1c1ccc(Cl)cc1 (centres undefined) | 14.1% (inactive) | –
CC(C)c1cccc(C(C)C)c1O | 20.2% (inactive) | –
